This is a sample that favours compounds with a hit; in the whole collection about 12% have one here.
G9a block: blocks human histone lysine methyltransferase G9a; G9a H3K9 monomethylation, AlphaScreen, 2 h; Potency, µM (doses to about 102 µM), inactives show at the top dose activity, negative = inhibition, most hits filed as inhibitors; actives 8.8% (n = 350,000); AID 504332; further: on the % scale 0 is the no-effect control and ±100 the full control effect; nearly all actives have a fitted effect of over 75% in size
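G9a (20 nM) was preincubated 15 min with compound, then reacted 2 h at room temperature with 500 nM biotin-H3K9 peptide and 20 µM SAM. Monomethyl-H3K9 detected by AlphaScreen using anti-H3K9me1 antibody.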
HP1b chromo inh: inhibitors of HP1-beta chromodomain binding to methylated histone tails; actives 0.56% (n = 390,000); AlphaScreen HP1-beta / biotin-H3K9me3 peptide binding; P83916; Potency, µM (titrated, usually from 114 µM), for inactives: at the top dose activity change, negative = inhibition, most hits filed as inhibitors; AID 540317; further: nearly all actives have a fitted effect of over 70% in size
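AlphaScreen: HP1-beta (50 nM) preformed 30 min with biotin-H3(1-18)K9me3 peptide (50 nM) in PBS pH 7.4, 0.01% Tween-20. Compound added for 30 min at RT, then streptavidin donor/nickel chelate acceptor beads (10 ug/mL) for 30 min.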
BAZ2B inh: blocks human BAZ2B; Q9UIF8; AlphaScreen BAZ2B-H3K14Ac peptide displacement; AID 504333; actives 4.4% (n = 360,000); Potency, µM (top dose mostly 114 µM), inactives show at the highest dose activity change, negative = inhibition, hits mostly inhibitors; further: on the % scale 0 is the no-effect control and ±100 the full control effect; nearly all actives have a fitted effect of over 60% in size
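In this displacement format the biotinylated H3(5-23) peptide acetylated at Lys14 serves as ligand at 50 nM, with BAZ2B at 50 nM in PBS pH 7.4 containing 0.01% Tween-20. Donor and acceptor beads are 10 ug/mL final.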
PLK1 PBD block: inhibitors of human PLK1 polo-box domain binding; P53350; Plk1 PBD binding of FITC phosphopeptide, fluorescence polarization; Potency, µM, for the others: max response, negative = inhibition, most hits filed as inhibitors; actives 2.8% (n = 360,000); AID 720504; further: series mostly up to about 57 µM; on the % scale 0 is the no-effect control and ±100 the full control effect; nearly all actives have a fitted effect of over 65% in size
Sfp inh: inhibitors of Bacillus subtilis Sfp phosphopantetheinyl transferase; Q9F4F7; Biochemical Sfp PPTase activity, qHTS; Potency, µM, for the others: largest response in the series, negative = inhibition, most hits filed as inhibitors; actives 3.5% (n = 310,000); AID 1490;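 further: the enzyme is Sfp with the accession as filed and its product quenches rhodamine fluorescence; 0% = enzyme reaction without inhibitor and -100% = no enzyme wells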
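Step 1, compound plus 15 nM Sfp-PPTase, 15 min, room temperature. Step 2, add rhodamine-CoA (5 uM) and BHQ-2-YbbR (12.5 uM). Step 3, read 525/598 nm fluorescence at 0 and 30 min.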
JMJD2A Tudor inh: inhibitors of human JMJD2A Tudor domain. O75164. AlphaScreen JMJD2A-Tudor / H3K4me3 peptide binding. Potency, µM (highest dose often 114 µM), for the others: top-dose activity change, negative = inhibition, most hits filed as inhibitors. actives 4.4% (n = 390,000). AID 504339; further: on the % scale 0 is the no-effect control and ±100 the full control effect; nearly all actives have a fitted effect of over 50% in size
Numbers without * were called inactive; ? = inconclusive; . = no result given; [ ] = another dose, or the depositor's remark. The call rests on the fitted dose curve; in most records, active means well fitted curve in the direction sought with a large enough effect; inconclusive means small, poorly fitted or top-dose-only effect, or another doubt; inactive means no such curve, though single readings can be large; an effect the other way counts as inactive or inconclusive. Potency means the concentration at half of the fitted maximal effect.

SMILES | G9a block | HP1b chromo inh | BAZ2B inh | PLK1 PBD block | Sfp inh | JMJD2A Tudor inh
CCOC(=O)c1c(NC(=O)COC(=O)CCOc2ccccc2C)sc(C(=O)NC)c1C | 15%[2.33 µM] | 27% | 14% | -5% | . | -7%
O=C(NCCCN1CCN(c2cccc(Cl)c2)CC1)Nc1ccccc1C(F)(F)F | -9%[59 µM] | 8% | -24% | . | . | ?
COc1ccc(N(Cc2cc3cc(C)ccc3[nH]c2=O)C(C)=O)cc1 | . | 21% | 6% | -1% | 5% | 0%
Cc1cc(C)c(OCC(=O)Nc2cc(C(=O)O)cc(C(=O)O)c2)cc1C | -37% | 6% | 4% | 1% | 16% | -7%
CC[C@@H](C)[C@H](CNC)NC[C@@H](Cc1cccc2ccccc12)NCCc1cccc(C(F)(F)F)c1 | 45µM* | 10% | ? | -15% | 79µM* | ?
CCN(CC)C(=O)CSc1n[nH]c(=S)n1N | . | 1% | -38% | -29% | 50µM* | -1%[11.4 µM]
CCn1c(C(=O)NCCCN2CCc3ccccc3C2)cc2sccc21 | ? | 2% | ? | -8% | -20% | ?
CC(=O)Nc1ccc(NC(=O)CN2CCN(c3cccc(C(F)(F)F)c3)CC2)cc1 | 36%[59 µM] | 11% | -8% | -1% | 11% | -23%
CC1CC(C)CN(CCOc2ccc(Br)cc2)C1 (centres undefined) | 11µM* | ? | ? | -4% | -19% | 28µM*
Cc1cccc(C=Nc2ccc3c4c(cccc24)CC3)c1O | ? | 5% | ? | -4% | -24% | -29%
O=Cc1ccc(O)c2ncccc12 | ? | 81% | 1.3µM* | -10% | 25% | 2.8µM*
CC(=O)N1CCN(S(=O)(=O)c2cccc(C(=O)OCC(=O)NCc3ccccc3Cl)c2)CC1 | . | . | . | -9% | . | .
COc1cccc(C(NC(C)=O)c2ccc3cccnc3c2O)c1 (centres undefined) | ? | -1% | 18µM* | ? | 12% | 56µM*
COc1ccc(OC)c(S(=O)(=O)Nc2ccc(O)c(Sc3ncn[nH]3)c2)c1 | 7.9µM* | 8% | ? | -10% | 35µM* | ?
Cc1cc2ncn(C(=O)c3ccc4c(c3)OCO4)c2cc1C | 10% | 5% | 4% | -9% | 6% | -9%
O=C(NP(=O)(N1CCCC1)N1CCCC1)C1=C(N2CCOCC2)/C(=C/c2cccc([N+](=O)[O-])c2)CC1 | 45µM* | -6% | 45µM* | -11% | -6% | -25%
COc1ccccc1CN1CC(C(=O)N(C)CCc2nc3ccc(F)cc3[nH]2)CCC1=O (centres undefined) | -5% | 26% | -13% | 3% | 12% | -24%
COc1cccc(CN2CCCN(CC(=O)Nc3ccc4c(c3)OCCO4)S2(=O)=O)c1 | -1%[12.7 µM] | 17% | -24% | . | . | -5%
Nc1ccc(CCn2ccnc2)cc1 | -12% | 37% | 45µM* | 3% | 24% | 79µM*
CC(C)NC(=O)c1cc(-c2ccco2)nn1-c1ccc(Cl)cc1 | 3.5µM* | ? | 50µM* | -28% | 10µM* | 35µM*
CCN(CC)CCOc1nc(C)nc2c1oc1ccccc12 | 50µM* | 27% | ? | 27µM* | 4% | ?
Cc1ccc(NC(=S)NNC(=O)CSc2nnc(-c3ccc(Cl)cc3)n2C2CCCCC2)cc1 | -15%[59 µM] | -26% | -7% | -8% | 13% | ?
COc1c(C2=CC(=O)N(C)C2=O)c2c(n1C)C(=O)c1ccccc1C2=O | . | . | . | . | 25µM* | .
CCOc1cc(C)ccc1OCc1nnc(SCC(=O)c2cccc([N+](=O)[O-])c2)n1CC | -5% | 1% | -5% | ? | 20% | -28%
COc1cccc(/C=N/NC(=O)C(c2ccncc2)N2CCOCC2)c1 (centres undefined) | 29%[59 µM] | 50% | 2% | -4% | 6% | 1%
SMILES | G9a block | HP1b chromo inh | BAZ2B inh | PLK1 PBD block | Sfp inh | JMJD2A Tudor inh
COc1ccc(NC(=O)CCS(=O)(=O)c2ccc3c(c2)CCN3C(C)=O)cc1 | . | 24% | -3% | -10% | 13% | -14%
O=[N+]([O-])c1cccc(COc2ccc(CN3CCCCC3)cc2)c1 | . | 23% | . | -8% | . | -13%
O=S(=O)(c1ccc(F)cc1)c1nc(-c2ccccc2F)oc1N1CCCCC1 | ? | -12% | ? | -10% | ? | -25%
COc1ccccc1/C=N\NC(=O)c1ccc(COc2ccc(C)c(C)c2)o1 | . | 22% | . | -18% | . | -4%
COc1ccc(-n2nc(C(=O)NCC(=O)NCCC3=CCCCC3)c3ccccc3c2=O)cc1OC | 50µM* | -8% | 3% | -3% | 6% | -13%
Cc1ccc2nc(NCCNC(=O)c3ccccc3)c(C#N)cc2c1 | . | 33% | 3% | -21% | -6% | 3%
C=CCc1ccccc1OCC(O)CN1CCN(CCN2C(=O)c3cccc4cccc(c34)C2=O)CC1 (centres undefined) | 40µM* | ? | ? | -7% | 5.6µM* | ?
COc1cc(OC)c(/C=N/NC(=O)c2ccncc2)c(OC)c1 | 3% | 16% | 9% | ? | -11% | 4µM*
O=C(O)COc1ccccc1-c1nc(-c2ccccc2)c(-c2ccccc2)[nH]1 | 79µM* | -5% | ? | 34µM* | -29% | -33%
CC(=O)c1ccc(-n2nncc2C(C)(C)C)cc1 | -28%[59 µM] | 22% | -3% | -5% | 19% | -2%
COCCN(CCOC)S(=O)(=O)c1ccc(C(=O)Nc2nnc(C3CC3)o2)cc1 | 10%[12.7 µM] | 26% | 32µM* | -4% | -26% | 10µM*
O=C(CCSc1nc2ccccc2o1)N1CCOCC1 | 14µM* | 40% | -8% | -8% | -5% | -9%
CC/C(=C\c1oc2cc3ccccc3cc2[n+]1CC)Nc1ccccc1 | 5.6µM* | 42% | 79µM* | -27% | -38% | -17%
CCOc1ccc(NC(=O)c2ccc(NC(=O)Cc3n[nH]c(=O)c4ccccc34)cc2)cc1 | 56µM* | 20% | -14% | -5% | -3% | 1%
CN1C(=O)Cc2cc(S(=O)(=O)Nc3ccc(N4CCOCC4)cc3)ccc21 | 79µM* | 7% | -20% | 0% | 2% | -16%
Nn1c(=S)[nH]nc(Cc2ccc(O)cc2)c1=O | ? | 4% | ? | -7% | 16µM* | -5%
Cc1nc(NCc2ccco2)c2c(C)c(C)sc2n1 | 8.9µM* | ? | 28µM* | -1% | -28% | 3.2µM*
CCC[C@H]1NC(=O)[C@H](C)N(C)C(=O)C(C)(C)C(=O)C(C)NC(=O)[C@H](Cc2ccc(OC)cc2)N(C)C(=O)[C@H](C(C)C)N(C)C(=O)CNC(=O)[C@H](CC(C)C)N(C)C(=O)CNC(=O)[C@H]([C@@H](C)CC)OC(=O)[C@H]1C (some centres undefined) | . | -6% | . | -11% | . | 22µM*
